From PubChem
Only some compounds are listed: those with a hit (about 0.83% of all), similar ones and a draw of the others.
NR5A2 inv ag: suppresses constitutive activity of human LRH-1 | O00482 | HEK293T StAR-luciferase reporter, LRH-1 transfected, 24 h | inhibition, % at 3.6 µM | hit rate 0.13% among 360,000 | AID 602396;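 active means inhibition above the mean inhibition of all tested compounds plus 3 SD, cut at about 73% in these data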
SRC2 inh: human SRC2 (NCOA2) inhibition; Q15596; HEK293 GAL4-SRC2 luciferase reporter, luminescence; inhibition, % at 9 µM; hit rate 0.17% among 370,000; AID 651957;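 active means inhibition above the mean inhibition of all tested compounds plus 3 SD, set per campaign, cut at about 52% in these data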
SRC3 inh: human NCOA3 inhibition; Q9Y6Q9; HEK293 GAL4-SRC3 luciferase reporter, luminescence; inhibition, % at 3.6 µM; hit rate 0.17% among 360,000; AID 588352;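 active means inhibition above a per-campaign cutoff, the mean of all compounds plus 3 SD, cut at about 60% in these data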;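 further: higher means less SRC3-driven luciferase light from the GAL4 reporter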
Target sequence (Q9Y6Q9 whole entry, looked up, the tested form may be a part): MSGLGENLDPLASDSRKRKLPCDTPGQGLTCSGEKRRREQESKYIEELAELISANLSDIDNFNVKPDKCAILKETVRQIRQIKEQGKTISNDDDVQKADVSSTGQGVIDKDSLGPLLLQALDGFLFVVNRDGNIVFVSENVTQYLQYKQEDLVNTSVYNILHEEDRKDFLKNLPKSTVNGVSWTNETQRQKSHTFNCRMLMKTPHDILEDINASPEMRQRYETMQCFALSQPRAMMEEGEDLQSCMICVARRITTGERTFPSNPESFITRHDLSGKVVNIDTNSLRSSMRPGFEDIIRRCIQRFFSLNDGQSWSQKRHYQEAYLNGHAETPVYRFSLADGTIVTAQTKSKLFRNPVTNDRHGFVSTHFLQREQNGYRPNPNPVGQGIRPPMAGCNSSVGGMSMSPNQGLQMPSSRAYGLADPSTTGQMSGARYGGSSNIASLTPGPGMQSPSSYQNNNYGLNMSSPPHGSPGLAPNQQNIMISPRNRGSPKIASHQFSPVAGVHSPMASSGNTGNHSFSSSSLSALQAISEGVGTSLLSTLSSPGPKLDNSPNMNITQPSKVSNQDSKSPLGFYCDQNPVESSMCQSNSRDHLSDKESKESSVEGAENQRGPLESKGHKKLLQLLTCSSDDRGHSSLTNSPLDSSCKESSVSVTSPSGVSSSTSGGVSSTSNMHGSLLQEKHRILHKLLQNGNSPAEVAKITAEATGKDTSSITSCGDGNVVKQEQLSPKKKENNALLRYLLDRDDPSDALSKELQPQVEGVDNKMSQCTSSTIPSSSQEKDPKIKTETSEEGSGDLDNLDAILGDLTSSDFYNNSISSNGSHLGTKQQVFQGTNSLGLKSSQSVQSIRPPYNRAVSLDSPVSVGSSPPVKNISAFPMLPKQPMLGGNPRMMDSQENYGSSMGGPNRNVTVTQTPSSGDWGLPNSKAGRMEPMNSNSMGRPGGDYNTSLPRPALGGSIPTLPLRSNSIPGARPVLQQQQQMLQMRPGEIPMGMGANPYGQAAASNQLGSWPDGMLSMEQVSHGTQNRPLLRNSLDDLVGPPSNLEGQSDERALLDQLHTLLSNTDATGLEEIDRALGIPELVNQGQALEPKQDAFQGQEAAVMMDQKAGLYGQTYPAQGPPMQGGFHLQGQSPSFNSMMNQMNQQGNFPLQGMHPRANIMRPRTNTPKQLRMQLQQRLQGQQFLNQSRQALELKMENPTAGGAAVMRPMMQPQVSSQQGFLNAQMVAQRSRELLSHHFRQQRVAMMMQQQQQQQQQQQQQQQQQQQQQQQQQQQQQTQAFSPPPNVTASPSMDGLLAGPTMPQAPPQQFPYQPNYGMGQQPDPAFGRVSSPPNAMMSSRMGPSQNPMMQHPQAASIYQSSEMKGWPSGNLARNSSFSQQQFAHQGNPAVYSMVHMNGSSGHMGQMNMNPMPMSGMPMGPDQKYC
NCOA1 inh: human NCOA1 inhibition; HEK293 GAL4-SRC1 luciferase reporter, luminescence; AID 588354; Q15788; inhibition, % at 3.6 µM; hit rate 0.12% among 360,000;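 active means inhibition above the campaign mean plus 3 SD, with each screening campaign given its own cutoff, cut at about 60% in these data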
Gli-Sufu antag: Gli-Sufu pathway antagonism; Sufu-KO-LIGHT fibroblasts, Gli luciferase reporter luminescence; inhibition, % at 5 µM; hit rate 0.74% among 340,000;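 active means inhibition above about 55%, limit read from the data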
Hits are given with their value.

For N#CC(c1ccc(Cl)cc1)c1ccc2c(C(F)(F)F)cc(C(F)(F)F)nc2n1 (stereo not drawn) the results were NR5A2 inv ag inactive, SRC2 inh inactive, SRC3 inh 76.3, NCOA1 inh 65.5 and Gli-Sufu antag 92.3.
CN=c1scc(-c2ccccc2F)n1/N=C/c1ccc[nH]1 was read as NR5A2 inv ag 90.7, SRC2 inh 90.6, SRC3 inh 91.7, NCOA1 inh 92.3 and Gli-Sufu antag 86.4.
Screening Cc1ccc(S(=O)(=O)Nc2nc(-c3ccccc3)cs2)cc1 returned NR5A2 inv ag inactive, SRC2 inh inactive, SRC3 inh inactive, NCOA1 inh inactive and Gli-Sufu antag inactive.
`COc1cccc(/C=N/Nc2ccc(S(=O)(=O)O)cc2)c1O` gave NR5A2 inv ag inactive, SRC2 inh inactive, SRC3 inh inactive, NCOA1 inh inactive and Gli-Sufu antag inactive.
For CCC(C(=O)NCc1ccccc1)n1c(CSCCOc2ccccc2)nc2ccccc21 (stereo not drawn) the results were NR5A2 inv ag inactive and SRC2 inh 74.9.
`CCOC(=O)c1sc(=S)n(-c2ccccc2)c1SC` gave NR5A2 inv ag inactive, SRC2 inh inactive, SRC3 inh inactive, NCOA1 inh inactive and Gli-Sufu antag inactive.
`O=C(NC1CCCCN(Cc2cccc(Cl)c2)C1=O)c1cccc(C(F)(F)F)c1` (stereo not drawn) gave SRC2 inh inactive.
Screening CC(=O)Nc1nc2ncccn2c1-c1ccc(F)c(F)c1 returned SRC2 inh inactive.
Screening Cn1nc(-c2ccccn2)nc2c(=O)n(C)c(=O)nc1-2 returned NR5A2 inv ag 83.6, SRC2 inh inactive, SRC3 inh 93.2, NCOA1 inh 89.3 and Gli-Sufu antag inactive.
For O[C@H](COc1cccc(C(F)(F)F)c1)CN1CCC(C(O)(c2ccccc2)c2ccccc2)CC1 the results were SRC2 inh inactive.
`O=C(CN1CCCc2ccccc21)NCc1ccccc1F` gave SRC2 inh inactive.
Cc1ccc(C(C)C)c(OCc2ccc(C(=O)N/N=C/c3ccc(O)cc3O)cc2)c1 was read as NR5A2 inv ag inactive, SRC2 inh 64.1, SRC3 inh 70.2, NCOA1 inh 67.0 and Gli-Sufu antag inactive.
For COC(=O)[C@H]1C[C@@]2(C)c3ccccc3N(S(=O)(=O)c3ccccc3)[C@H]2N1 the results were SRC2 inh inactive.
For CC(C)(C)N1Cc2nnn(CC3CCCCC3)c2-c2cc(F)ccc2S1(=O)=O the results were SRC2 inh inactive.
`COC(=O)C1CN(Cc2cn(Cc3ccccc3)nn2)CCS(=O)(=O)N1Cc1ccc(Cl)cc1` (stereo not drawn) gave SRC2 inh inactive.
`Cc1ccc(NC(=O)O/N=C/c2c(C)nn(C(C)(C)C)c2C)cc1Cl` gave NR5A2 inv ag 88.4, SRC2 inh 94.6, SRC3 inh 91.9, NCOA1 inh 91.3 and Gli-Sufu antag inactive.
CCCCOc1ccc(Br)cc1CSC(=N)N was read as NR5A2 inv ag inactive, SRC2 inh inactive, SRC3 inh inactive, NCOA1 inh inactive and Gli-Sufu antag 64.8.
Screening COC[C@H]1CCCN1c1cccc2c1S(=O)(=O)N(C1CC1)CCCO2 returned SRC2 inh inactive.
Screening COc1ccc(CNc2ncc(-c3ccc(F)cc3)n2C)c2ccccc12 returned NR5A2 inv ag inactive, SRC2 inh 82.2, SRC3 inh inactive, NCOA1 inh inactive and Gli-Sufu antag 55.7.
COc1ccc(Nc2ncnc3ccc(Br)cc23)cc1OC was read as NR5A2 inv ag inactive, SRC3 inh inactive, NCOA1 inh 61.2 and Gli-Sufu antag inactive.
`Cc1ccc(-n2c(-c3ccc(Br)cc3)c[n+]3c2CCc2ccc4cccnc4c2-3)cc1` gave NR5A2 inv ag 99.8, SRC2 inh inactive, SRC3 inh 82.9, NCOA1 inh 74.5 and Gli-Sufu antag 87.1.
CC(Sc1nc2ccccc2[nH]1)C(=O)NC1CCCCC1C (stereo not drawn) was read as NR5A2 inv ag inactive, SRC2 inh inactive, SRC3 inh inactive, NCOA1 inh inactive and Gli-Sufu antag inactive.
For Cc1cc(=O)n2c3c(c4c(cc13)c(CN(C)C)cc(=O)n4C)OC2 the results were NR5A2 inv ag inactive, SRC2 inh 58.0, SRC3 inh inactive, NCOA1 inh inactive and Gli-Sufu antag inactive.
`COC(=O)COc1ccc(-c2nccc(-c3ccccn3)n2)cc1` gave NR5A2 inv ag inactive, SRC2 inh 61.2, SRC3 inh inactive, NCOA1 inh inactive and Gli-Sufu antag inactive.
For CCCc1nc2c(=O)n(C)c(=O)nc-2n(C)n1 the results were NR5A2 inv ag 88.8, SRC2 inh 66.5, SRC3 inh 90.0, NCOA1 inh 86.6 and Gli-Sufu antag 58.9.
